# Measurements taken from PubChem BioAssay (NCI).
# Compounds without any hit were thinned out: in the full panel of roughly 83,000, 20% have a hit.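 Compound tested at a single concentration for 48 hours in 96-well plates; a percent growth value below 10 was scored as active.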 Values without a mark were called inactive. Active and inactive are the calls of the source.
# What was measured:
# Assay in all cases: NCI-60 one-dose screen, 48 h (100 = growth as untreated, 0 = no growth, -100 = all killed)
# Conditions in all cases: 10 µM unless noted
# SK-MEL-2 melanoma = test system: SK-MEL-2 melanoma
# EKVX NSCLC = test system: EKVX NSCLC
# SN12C renal = test system: SN12C renal
# UO-31 renal = test system: UO-31 renal
# TK-10 renal = test system: TK-10 renal
# ACHN renal = test system: ACHN renal
# CAKI-1 renal = test system: CAKI-1 renal
# A498 renal = test system: A498 renal
# CCRF-CEM leukemia = test system: CCRF-CEM leukemia
# MOLT-4 leukemia = test system: MOLT-4 leukemia
# SR leukemia = test system: SR leukemia
# RPMI-8226 leukemia = test system: RPMI-8226 leukemia
# OVCAR-8 ovarian = test system: OVCAR-8 ovarian
# OVCAR-5 ovarian = test system: OVCAR-5 ovarian
# OVCAR-4 ovarian = test system: OVCAR-4 ovarian
# SK-OV-3 ovarian = test system: SK-OV-3 ovarian
# IGROV1 ovarian = test system: IGROV1 ovarian
# OVCAR-3 ovarian = test system: OVCAR-3 ovarian
# HS 578T breast = test system: HS 578T breast
# NCI/ADR-RES ovarian = test system: NCI/ADR-RES ovarian
Compound,growth (SK-MEL-2 melanoma),growth (EKVX NSCLC),growth (SN12C renal),growth (UO-31 renal),growth (TK-10 renal),growth (ACHN renal),growth (CAKI-1 renal),growth (A498 renal),growth (CCRF-CEM leukemia),growth (MOLT-4 leukemia),growth (SR leukemia),growth (RPMI-8226 leukemia),growth (OVCAR-8 ovarian),growth (OVCAR-5 ovarian),growth (OVCAR-4 ovarian),growth (SK-OV-3 ovarian),growth (IGROV1 ovarian),growth (OVCAR-3 ovarian),growth (HS 578T breast),growth (NCI/ADR-RES ovarian)
Cn1c(COC(=O)N2CCCCC2)nc2c(N3CCOCC3)nc(-c3ccccc3)nc21,-79.6% (active),-59.4% (active),-86.1% (active),-99.3% (active),-86.2% (active),-100% (active),-88% (active),-21.7% (active),-6.4% (active),-5.2% (active),0.966% (active),-29.5% (active),-6.61% (active),-79.8% (active),-78.4% (active),60.2%,-80.6% (active),-85.3% (active),-36.1% (active),-8.64% (active)
COc1ccc(/C=C/C(=O)c2ccc(Nc3ncnc4ccccc34)cc2)cc1OC,124%,78.3%,88.5%,71.2%,98.8%,88.8%,75.6%,77.6%,49.7%,48.2%,16.7%,-11.4% (active),65%,103%,85.5%,102%,76.3%,74.9%,110%,78.1%
COc1ccc2c(c1)OC1=C(C(=O)OC1)C2c1cc(OC)c(OC)c(OC)c1 (configuration not stated),27.3%,50.7%,47.7%,51.5%,67.4%,48.8%,55.6%,-1.39% (active),13.8%,20.4%,15.3%,11.5%,21.1%,32.7%,56.3%,13%,49%,-55.9% (active),–,1.95% (active)
CC(=O)c1c[nH]c2ccc(-c3ccnc(Nc4ccc(NC(=O)C5CCCC5)c(CN5CCOCC5)c4)n3)cc12,-54.3% (active),-47.3% (active),-8.98% (active),2.12% (active),0.0909% (active),-5.66% (active),0.231% (active),-85.1% (active),-11.5% (active),-16.2% (active),3.58% (active),-42.2% (active),7.02% (active),-11.6% (active),-14% (active),10.6%,-14.8% (active),-7.43% (active),-27.7% (active),-4.77% (active)
CCn1cc(C2NC(=O)c3ccccc3N2)c2cccc(C)c21 (configuration not stated),2.54% (active),29.4%,23.9%,38.7%,33.6%,26.8%,32.6%,-17.4% (active),-3.39% (active),10.9%,-18.2% (active),6.81% (active),7.03% (active),19.6%,25.7%,32.9%,14.4%,–,7.22% (active),8.25% (active)
CN1CCN(CCCOc2ccc3ncnc(Nc4ccc(Oc5cccc(C(F)(F)F)c5)c(Cl)c4)c3c2)CC1,40.3%,36.6%,27.1%,20.1%,19.3%,-37.5% (active),0.55% (active),63.1%,-9.94% (active),3.44% (active),4.03% (active),-21.6% (active),24.6%,5.84% (active),2.72% (active),21.4%,-53.7% (active),30.2%,26.8%,34.8%
COc1ccc(-c2nc(SCCC(C)C)nc(N/N=C(/C)c3ccc(C)cc3)c2C#N)cc1,106%,90.8%,75%,66%,107%,89.6%,83.2%,99.4%,94.4%,88.3%,91.2%,88%,88.1%,85.4%,103%,95.7%,84.7%,102%,85.1%,89.8%
CCN(CC)CCCC(Nc1c2ccc(Cl)cc2nc2ccc(OC)cc12)c1ccc(Cl)cc1 (configuration not stated),-78.7% (active),53.1%,36.3%,28.2%,-60.4% (active),-33.7% (active),-36.9% (active),38.2%,-7.24% (active),-20.9% (active),-32.9% (active),-18.6% (active),-37.7% (active),33.7%,20.3%,64.9%,-15.3% (active),-17.6% (active),-47.7% (active),-13.3% (active)
COc1ccc(C(=O)c2cc3c(N)c(C(=O)Nc4ccc(Br)cc4)sc3nc2C)cc1,74.4%,83.1%,84.4%,72.3%,98.8%,65.5%,62.5%,83.9%,88.5%,91.2%,51.5%,77%,37.2%,88%,0.804% (active),62.1%,85.9%,65.4%,32.3%,70%
O=S(=O)(c1ccccc1)N1CCCc2ccccc21,103%,101%,98.9%,80.4%,94.5%,99.4%,101%,77.1%,92.4%,94.6%,103%,93.1%,99%,103%,113%,105%,99.5%,102%,93.2%,107%
C#CCn1cc(C=C2C(=O)NC(=S)NC2=O)c2cc(Cl)ccc21,89.1%,67.2%,-34.9% (active),-73.4% (active),16.1%,-25.2% (active),9.84% (active),-1.83% (active),0.645% (active),5.59% (active),4.92% (active),-14.9% (active),12.1%,56.9%,56.1%,81.7%,-40.6% (active),-36.4% (active),-0.874% (active),19.5%
COc1c(Cl)cc(Cl)c2ccc(C=C3C(=O)N(C)C(=O)N(C)C3=O)nc12,107%,101%,99.3%,96%,102%,106%,95.3%,96.8%,99.8%,99.5%,93.2%,102%,111%,111%,104%,101%,114%,104%,104%,106%
COc1cc(NCCCN(CC(C)C)C2CCCC2)c2ncccc2c1,100%,89.9%,61.9%,51%,93.6%,41.7%,76%,37.1%,54.1%,71%,16.8%,35.5%,59.2%,96.3%,22.5%,84.6%,50.6%,52.6%,–,71.8%
Cc1c2c(cc[n+]1Cc1ccccc1)c1ccc(OCC3CCCCC3)cc1n2CC1CCCCC1,-86.5% (active),-75.5% (active),-91.9% (active),-93.1% (active),-93.6% (active),-100% (active),-92.5% (active),-97.4% (active),-36.2% (active),-64.5% (active),-57.7% (active),-45.2% (active),-90.1% (active),-95.5% (active),-94.3% (active),-53.4% (active),-70.6% (active),-100% (active),-36.2% (active),31.5%
CN1CCN(c2ccc(NC3=C(Cl)C(=O)c4ncccc4C3=O)cc2C#N)CC1,78.8%,36.4%,25.5%,-34.9% (active),85.4%,-96.1% (active),0.744% (active),79.7%,-19.9% (active),-10.8% (active),3.52% (active),37.7%,26.8%,73.5%,-97.7% (active),86.3%,-29.1% (active),-63.7% (active),61.4%,73.1%
CC(=O)NCCCS(=O)(=O)O,101%,98.6%,88.3%,83.9%,102%,98.2%,88.5%,93.4%,106%,104%,101%,113%,104%,100%,107%,103%,108%,108%,83.4%,101%
